# Measurements from paper PMC7862700, “An all-to-all approach to the identification of sequence-specific readers for epigenetic DNA modifications on cytosine”.
# How the values were obtained:
# Assay in all cases: DAPPL (digital affinity profiling via proximity ligation, sequencing); 10 mM Tris-HCl pH 7.5, 50 mM NaCl, 1 mM DTT, 4% glycerol, room temperature, 30 min; GST-TFs on glutathione beads, 16-mer random dsDNA library, 0.1% formaldehyde crosslink after washing; high values mean tight binding
# [1] = target: T1, FEV (Homo sapiens, UniProt Q99581 1-238); conditions: protein: recombinant; tags: N-terminal GST; dsDNA, one strand shown
# T1 sequence: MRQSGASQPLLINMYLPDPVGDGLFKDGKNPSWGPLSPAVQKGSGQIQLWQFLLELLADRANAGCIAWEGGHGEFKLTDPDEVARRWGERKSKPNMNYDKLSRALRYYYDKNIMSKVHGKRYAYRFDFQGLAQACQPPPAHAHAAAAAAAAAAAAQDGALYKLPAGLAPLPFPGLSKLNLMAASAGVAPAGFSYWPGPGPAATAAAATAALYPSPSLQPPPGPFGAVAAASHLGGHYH
# In short: (§1)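 The binding signal reported is, for every hexamer, its read frequency for a factor over its read frequency for the tag-only sample. Reads came from pools of yeast-expressed, GST-fused human transcription factors on glutathione beads, barcoded with DNA and mixed with that sample, which were incubated with 200 nmole of a random double-stranded 16-mer DNA library in Tris/NaCl/DTT/glycerol buffer at room temperature for 30 min. After washing, the pools were crosslinked with 0.1% formaldehyde, proximity-ligated with BsaI/T4 ligase for 1 h at 37 °C, PCR-amplified and sequenced on an Illumina NextSeq500.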
# [2] = target: ETV5 (Homo sapiens, UniProt P41161 1-510); conditions: protein: recombinant; tags: N-terminal GST; dsDNA, one strand shown
# Sequence of ETV5 (P41161 whole entry): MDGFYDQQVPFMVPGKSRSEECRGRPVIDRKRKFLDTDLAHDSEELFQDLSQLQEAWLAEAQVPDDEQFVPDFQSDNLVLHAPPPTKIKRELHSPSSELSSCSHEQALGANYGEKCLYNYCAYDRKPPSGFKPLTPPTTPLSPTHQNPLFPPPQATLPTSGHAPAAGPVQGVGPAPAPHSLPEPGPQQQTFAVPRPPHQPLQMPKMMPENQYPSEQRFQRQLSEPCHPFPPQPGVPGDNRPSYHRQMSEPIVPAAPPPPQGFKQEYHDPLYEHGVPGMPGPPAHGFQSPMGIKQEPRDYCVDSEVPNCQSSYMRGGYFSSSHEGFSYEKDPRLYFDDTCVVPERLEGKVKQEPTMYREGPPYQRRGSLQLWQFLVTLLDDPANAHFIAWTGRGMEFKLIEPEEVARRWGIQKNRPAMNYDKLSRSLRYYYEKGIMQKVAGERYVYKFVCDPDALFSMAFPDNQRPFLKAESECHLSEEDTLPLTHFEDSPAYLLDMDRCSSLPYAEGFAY
# In short: as §1
# [3] = target: HSF1 (Homo sapiens, UniProt Q00613 1-529); conditions: protein: recombinant; tags: N-terminal GST; chain copies: 3; dsDNA, one strand shown
# Sequence of HSF1 (Q00613 whole entry): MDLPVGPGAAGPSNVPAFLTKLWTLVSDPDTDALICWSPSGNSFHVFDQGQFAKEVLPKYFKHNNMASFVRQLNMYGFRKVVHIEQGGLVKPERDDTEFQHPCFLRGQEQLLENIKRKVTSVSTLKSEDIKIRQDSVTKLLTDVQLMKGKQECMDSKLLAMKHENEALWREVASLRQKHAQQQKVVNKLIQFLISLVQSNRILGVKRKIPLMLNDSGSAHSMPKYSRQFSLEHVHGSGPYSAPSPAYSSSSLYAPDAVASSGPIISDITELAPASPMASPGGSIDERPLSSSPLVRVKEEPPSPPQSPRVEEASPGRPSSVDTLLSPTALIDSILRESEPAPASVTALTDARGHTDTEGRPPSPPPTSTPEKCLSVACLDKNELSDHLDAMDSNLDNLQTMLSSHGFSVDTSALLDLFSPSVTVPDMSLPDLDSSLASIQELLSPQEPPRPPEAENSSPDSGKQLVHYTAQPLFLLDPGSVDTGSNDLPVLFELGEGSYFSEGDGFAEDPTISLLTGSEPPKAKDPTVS
# In short: as §1
# [4] = target: T2, SPIC (Homo sapiens, UniProt Q8N5J4 1-248); conditions: protein: recombinant; tags: N-terminal GST; dsDNA, one strand shown
# T2 sequence: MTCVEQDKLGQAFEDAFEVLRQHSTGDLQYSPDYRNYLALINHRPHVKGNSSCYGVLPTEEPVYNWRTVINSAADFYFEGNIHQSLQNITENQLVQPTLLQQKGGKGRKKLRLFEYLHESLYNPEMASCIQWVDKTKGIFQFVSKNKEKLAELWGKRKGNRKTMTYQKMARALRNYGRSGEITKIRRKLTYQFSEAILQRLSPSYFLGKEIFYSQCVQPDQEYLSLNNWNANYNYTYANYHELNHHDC
# In short: as §1
# [5] = target: ELF4 (Homo sapiens, UniProt Q99607 1-663); conditions: protein: recombinant; tags: N-terminal GST; dsDNA, one strand shown
# Sequence of ELF4 (Q99607 whole entry): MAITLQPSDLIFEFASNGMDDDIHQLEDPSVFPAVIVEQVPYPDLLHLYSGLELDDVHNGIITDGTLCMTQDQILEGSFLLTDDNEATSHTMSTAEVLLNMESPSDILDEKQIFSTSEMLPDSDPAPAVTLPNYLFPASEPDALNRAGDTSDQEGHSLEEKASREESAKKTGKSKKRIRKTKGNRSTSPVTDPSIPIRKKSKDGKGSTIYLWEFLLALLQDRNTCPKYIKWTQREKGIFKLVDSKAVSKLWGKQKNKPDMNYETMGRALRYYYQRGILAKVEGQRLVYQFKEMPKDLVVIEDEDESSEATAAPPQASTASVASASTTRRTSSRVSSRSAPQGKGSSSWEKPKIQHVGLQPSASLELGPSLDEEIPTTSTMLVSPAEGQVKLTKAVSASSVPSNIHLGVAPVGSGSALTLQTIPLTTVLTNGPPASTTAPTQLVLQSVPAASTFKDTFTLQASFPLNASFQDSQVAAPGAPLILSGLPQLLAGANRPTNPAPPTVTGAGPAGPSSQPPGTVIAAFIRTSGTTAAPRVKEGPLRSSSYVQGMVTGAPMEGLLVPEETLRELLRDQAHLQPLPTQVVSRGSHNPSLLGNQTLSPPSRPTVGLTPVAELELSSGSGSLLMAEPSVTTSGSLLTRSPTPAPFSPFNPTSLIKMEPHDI
# In short: as §1
# [6] = target: T3, ELK4 (Homo sapiens, UniProt P28324-2 1-405); conditions: protein: recombinant; tags: N-terminal GST; dsDNA, one strand shown
# T3 sequence: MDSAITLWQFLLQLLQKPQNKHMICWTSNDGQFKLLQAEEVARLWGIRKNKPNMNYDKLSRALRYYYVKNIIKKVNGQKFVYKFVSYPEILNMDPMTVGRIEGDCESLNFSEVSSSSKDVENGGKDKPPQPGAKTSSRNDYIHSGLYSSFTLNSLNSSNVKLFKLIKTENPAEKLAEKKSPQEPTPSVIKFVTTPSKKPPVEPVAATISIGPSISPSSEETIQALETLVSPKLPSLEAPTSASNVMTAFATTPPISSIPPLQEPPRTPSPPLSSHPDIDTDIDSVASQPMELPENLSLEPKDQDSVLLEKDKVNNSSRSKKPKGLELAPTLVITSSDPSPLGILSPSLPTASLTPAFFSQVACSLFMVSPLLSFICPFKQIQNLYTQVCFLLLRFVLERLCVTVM
# In short: as §1
# [7] = target: T4, ETV2 (Homo sapiens, UniProt O00321 1-342); conditions: protein: recombinant; tags: N-terminal GST; dsDNA, one strand shown
# T4 sequence: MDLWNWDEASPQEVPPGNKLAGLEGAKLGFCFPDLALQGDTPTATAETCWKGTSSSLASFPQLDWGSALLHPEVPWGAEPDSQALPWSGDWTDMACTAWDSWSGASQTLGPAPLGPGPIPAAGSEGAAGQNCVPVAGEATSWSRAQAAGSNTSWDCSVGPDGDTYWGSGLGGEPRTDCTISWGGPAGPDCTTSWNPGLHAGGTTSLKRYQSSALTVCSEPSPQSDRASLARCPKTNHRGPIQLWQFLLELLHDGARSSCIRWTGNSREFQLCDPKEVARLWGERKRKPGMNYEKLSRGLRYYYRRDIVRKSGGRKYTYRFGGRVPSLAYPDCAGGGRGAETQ
# In short: as §1
# [8] = target: T5, ELF3 (Homo sapiens, UniProt P78545 1-371); conditions: protein: recombinant; tags: N-terminal GST; dsDNA, one strand shown
# T5 sequence: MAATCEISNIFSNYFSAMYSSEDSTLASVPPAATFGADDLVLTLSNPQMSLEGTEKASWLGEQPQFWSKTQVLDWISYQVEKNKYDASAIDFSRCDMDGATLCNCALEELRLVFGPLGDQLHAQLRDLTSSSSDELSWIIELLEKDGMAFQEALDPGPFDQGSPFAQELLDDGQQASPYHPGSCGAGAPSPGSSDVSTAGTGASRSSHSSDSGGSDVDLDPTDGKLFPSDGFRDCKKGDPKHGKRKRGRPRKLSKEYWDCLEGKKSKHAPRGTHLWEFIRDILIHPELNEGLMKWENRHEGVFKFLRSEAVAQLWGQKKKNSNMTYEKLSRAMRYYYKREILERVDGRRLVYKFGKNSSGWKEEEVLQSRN
# In short: as §1
# [9] = target: CRX (Homo sapiens, UniProt O43186 1-299); conditions: protein: recombinant; tags: N-terminal GST; dsDNA, one strand shown
# Sequence of CRX (O43186 whole entry): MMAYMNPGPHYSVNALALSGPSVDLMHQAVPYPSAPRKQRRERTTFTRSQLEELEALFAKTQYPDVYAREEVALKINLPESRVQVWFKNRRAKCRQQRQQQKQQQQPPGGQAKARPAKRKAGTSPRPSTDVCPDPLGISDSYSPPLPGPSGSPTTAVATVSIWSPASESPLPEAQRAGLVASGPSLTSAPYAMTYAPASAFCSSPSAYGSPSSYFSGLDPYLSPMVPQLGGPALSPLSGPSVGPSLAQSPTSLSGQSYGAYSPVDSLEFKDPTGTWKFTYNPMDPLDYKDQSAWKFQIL
# In short: as §1
# [10] = target: ETV1 (Homo sapiens, UniProt P50549 1-477); conditions: protein: recombinant; tags: N-terminal GST; dsDNA, one strand shown
# Sequence of ETV1 (P50549 whole entry): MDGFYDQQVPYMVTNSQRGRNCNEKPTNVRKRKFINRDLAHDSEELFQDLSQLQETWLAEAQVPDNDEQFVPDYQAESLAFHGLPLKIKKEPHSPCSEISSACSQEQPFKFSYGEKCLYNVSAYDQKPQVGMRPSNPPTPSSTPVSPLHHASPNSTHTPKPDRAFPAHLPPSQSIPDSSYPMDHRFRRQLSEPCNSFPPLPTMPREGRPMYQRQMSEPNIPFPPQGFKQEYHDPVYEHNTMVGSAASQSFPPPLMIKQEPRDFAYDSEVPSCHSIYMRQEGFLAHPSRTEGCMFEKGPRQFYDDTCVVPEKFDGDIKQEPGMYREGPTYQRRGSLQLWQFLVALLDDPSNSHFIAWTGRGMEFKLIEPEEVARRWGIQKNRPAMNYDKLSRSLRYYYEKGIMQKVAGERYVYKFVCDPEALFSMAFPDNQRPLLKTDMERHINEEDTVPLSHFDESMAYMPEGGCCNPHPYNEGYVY
# In short: as §1
# [11] = target: T6, ERF (Homo sapiens, UniProt P50548 1-548); conditions: protein: recombinant; tags: N-terminal GST; dsDNA, one strand shown
# T6 sequence: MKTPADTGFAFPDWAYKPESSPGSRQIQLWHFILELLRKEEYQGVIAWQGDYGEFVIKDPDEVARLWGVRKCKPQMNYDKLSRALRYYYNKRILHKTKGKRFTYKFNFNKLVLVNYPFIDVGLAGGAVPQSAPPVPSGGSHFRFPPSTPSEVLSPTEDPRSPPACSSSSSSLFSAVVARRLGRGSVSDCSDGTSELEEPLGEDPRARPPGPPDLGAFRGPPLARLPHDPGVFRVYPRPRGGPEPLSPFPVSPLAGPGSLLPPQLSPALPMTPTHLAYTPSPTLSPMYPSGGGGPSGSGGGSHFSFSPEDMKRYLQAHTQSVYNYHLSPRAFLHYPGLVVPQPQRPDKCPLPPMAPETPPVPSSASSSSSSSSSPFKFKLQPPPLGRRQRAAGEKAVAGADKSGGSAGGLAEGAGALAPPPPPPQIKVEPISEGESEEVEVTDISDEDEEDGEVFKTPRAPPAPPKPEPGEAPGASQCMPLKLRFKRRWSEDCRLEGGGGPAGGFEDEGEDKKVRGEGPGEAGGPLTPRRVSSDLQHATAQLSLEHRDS
# In short: as §1
# [12] = target: T7, ETV3L (Homo sapiens, UniProt Q6ZN32 1-361); conditions: protein: recombinant; tags: N-terminal GST; dsDNA, one strand shown
# T7 sequence: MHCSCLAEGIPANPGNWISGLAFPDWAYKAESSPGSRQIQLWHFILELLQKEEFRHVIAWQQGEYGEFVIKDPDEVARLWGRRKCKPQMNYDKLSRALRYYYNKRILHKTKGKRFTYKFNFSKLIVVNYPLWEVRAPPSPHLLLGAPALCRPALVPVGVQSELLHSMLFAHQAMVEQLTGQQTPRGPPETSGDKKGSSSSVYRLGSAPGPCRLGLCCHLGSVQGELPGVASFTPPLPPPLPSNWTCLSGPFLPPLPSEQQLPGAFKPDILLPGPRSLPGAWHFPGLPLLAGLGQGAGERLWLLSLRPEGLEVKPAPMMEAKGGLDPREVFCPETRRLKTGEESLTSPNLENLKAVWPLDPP
# In short: as §1
# [13] = target: T8, ETS2 (Homo sapiens, UniProt P15036 1-469); conditions: protein: recombinant; tags: N-terminal GST; dsDNA, one strand shown
# T8 sequence: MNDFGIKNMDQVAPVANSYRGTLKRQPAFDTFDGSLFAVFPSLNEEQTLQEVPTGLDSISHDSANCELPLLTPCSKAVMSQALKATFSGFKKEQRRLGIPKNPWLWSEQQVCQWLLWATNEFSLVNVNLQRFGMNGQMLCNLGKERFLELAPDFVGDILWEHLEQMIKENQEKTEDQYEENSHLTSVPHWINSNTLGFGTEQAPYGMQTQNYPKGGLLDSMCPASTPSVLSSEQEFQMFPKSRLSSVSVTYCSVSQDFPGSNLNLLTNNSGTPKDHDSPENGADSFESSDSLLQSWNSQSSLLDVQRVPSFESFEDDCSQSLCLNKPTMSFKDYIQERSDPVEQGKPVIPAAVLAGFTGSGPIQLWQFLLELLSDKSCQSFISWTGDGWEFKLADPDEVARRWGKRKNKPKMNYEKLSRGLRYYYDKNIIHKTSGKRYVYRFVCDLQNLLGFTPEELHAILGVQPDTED
# In short: as §1
# [14] = target: T9, SPDEF (Homo sapiens, UniProt O95238 1-335); conditions: protein: recombinant; tags: N-terminal GST; dsDNA, one strand shown
# T9 sequence: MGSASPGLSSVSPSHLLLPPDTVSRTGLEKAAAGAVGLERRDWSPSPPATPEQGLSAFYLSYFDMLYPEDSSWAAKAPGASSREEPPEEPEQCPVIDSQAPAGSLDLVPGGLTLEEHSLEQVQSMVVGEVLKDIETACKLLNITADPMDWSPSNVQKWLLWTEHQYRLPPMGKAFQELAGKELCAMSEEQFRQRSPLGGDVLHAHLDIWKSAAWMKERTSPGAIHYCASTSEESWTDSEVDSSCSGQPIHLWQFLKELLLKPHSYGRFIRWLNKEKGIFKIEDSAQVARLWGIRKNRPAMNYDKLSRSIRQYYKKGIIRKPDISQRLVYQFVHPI
# In short: as §1
# [15] = target: T10, ETV7 (Homo sapiens, UniProt Q9Y603 1-341); conditions: protein: recombinant; tags: N-terminal GST; dsDNA, one strand shown
# T10 sequence: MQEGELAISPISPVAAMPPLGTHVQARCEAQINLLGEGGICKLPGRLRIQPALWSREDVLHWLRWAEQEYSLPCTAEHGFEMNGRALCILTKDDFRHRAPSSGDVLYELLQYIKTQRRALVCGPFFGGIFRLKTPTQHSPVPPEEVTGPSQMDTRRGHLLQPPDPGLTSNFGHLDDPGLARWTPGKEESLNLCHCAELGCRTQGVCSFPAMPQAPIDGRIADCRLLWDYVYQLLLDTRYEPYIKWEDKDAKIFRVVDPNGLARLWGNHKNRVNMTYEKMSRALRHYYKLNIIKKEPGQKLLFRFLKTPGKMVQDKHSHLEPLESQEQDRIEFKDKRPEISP
# In short: as §1
# [16] = target: T11, ELF5 (Homo sapiens, UniProt Q9UKW6-2 1-255); conditions: protein: recombinant; tags: N-terminal GST; dsDNA, one strand shown
# T11 sequence: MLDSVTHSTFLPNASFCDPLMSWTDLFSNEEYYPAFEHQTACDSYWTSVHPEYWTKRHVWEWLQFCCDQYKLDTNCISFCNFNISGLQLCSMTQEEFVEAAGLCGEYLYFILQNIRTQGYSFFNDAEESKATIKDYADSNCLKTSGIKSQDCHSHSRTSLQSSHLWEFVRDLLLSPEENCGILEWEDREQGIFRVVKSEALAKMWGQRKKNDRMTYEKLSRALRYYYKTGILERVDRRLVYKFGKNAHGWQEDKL
# In short: as §1
# [17] = target: T12, ETV3 (Homo sapiens, UniProt P41162-2 1-143); conditions: protein: recombinant; tags: N-terminal GST; dsDNA, one strand shown
# T12 sequence: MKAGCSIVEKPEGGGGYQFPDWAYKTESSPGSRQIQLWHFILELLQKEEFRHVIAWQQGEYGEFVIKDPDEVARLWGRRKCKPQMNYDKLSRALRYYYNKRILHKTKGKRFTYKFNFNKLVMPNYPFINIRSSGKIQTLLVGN
# In short: as §1
# [18] = target: ETV6 (Homo sapiens, UniProt P41212 1-452); conditions: protein: recombinant; tags: N-terminal GST; dsDNA, one strand shown
# Sequence of ETV6 (P41212 whole entry): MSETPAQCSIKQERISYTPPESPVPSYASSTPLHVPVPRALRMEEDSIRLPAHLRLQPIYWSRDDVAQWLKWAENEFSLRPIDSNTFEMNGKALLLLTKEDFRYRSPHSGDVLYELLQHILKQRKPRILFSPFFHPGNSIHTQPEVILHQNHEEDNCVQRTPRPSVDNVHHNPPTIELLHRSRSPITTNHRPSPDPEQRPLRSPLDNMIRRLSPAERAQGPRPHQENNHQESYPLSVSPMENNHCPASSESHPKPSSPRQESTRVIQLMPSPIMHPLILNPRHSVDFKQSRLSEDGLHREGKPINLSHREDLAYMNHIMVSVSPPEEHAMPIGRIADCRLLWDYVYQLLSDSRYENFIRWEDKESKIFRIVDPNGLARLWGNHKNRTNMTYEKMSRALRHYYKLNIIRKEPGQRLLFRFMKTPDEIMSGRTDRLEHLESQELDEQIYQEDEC
# In short: as §1
sequence,measurement,setting,value
CTCCAA,binding signal,[1],"1.29 fold enrichment (6-mer frequency, TF over GST control)"
same,binding signal,[2],"1.3 fold enrichment (6-mer frequency, TF over GST control)"
same,binding signal,[3],"1.31 fold enrichment (6-mer frequency, TF over GST control)"
same,binding signal,[4],"1.35 fold enrichment (6-mer frequency, TF over GST control)"
same,binding signal,[5],"1.38 fold enrichment (6-mer frequency, TF over GST control)"
same,binding signal,[6],"1.23 fold enrichment (6-mer frequency, TF over GST control)"
same,binding signal,[7],"1.36 fold enrichment (6-mer frequency, TF over GST control)"
same,binding signal,[8],"1.32 fold enrichment (6-mer frequency, TF over GST control)"
same,binding signal,[9],"1.14 fold enrichment (6-mer frequency, TF over GST control)"
same,binding signal,[10],"1.33 fold enrichment (6-mer frequency, TF over GST control)"
same,binding signal,[11],"1.32 fold enrichment (6-mer frequency, TF over GST control)"
same,binding signal,[12],"1.28 fold enrichment (6-mer frequency, TF over GST control)"
same,binding signal,[13],"1.32 fold enrichment (6-mer frequency, TF over GST control)"
same,binding signal,[14],"1.33 fold enrichment (6-mer frequency, TF over GST control)"
same,binding signal,[15],"1.52 fold enrichment (6-mer frequency, TF over GST control)"
same,binding signal,[16],"1.23 fold enrichment (6-mer frequency, TF over GST control)"
same,binding signal,[17],"1.23 fold enrichment (6-mer frequency, TF over GST control)"
same,binding signal,[18],"1.28 fold enrichment (6-mer frequency, TF over GST control)"
